Cruzain inh Det – blocks cruzain activity in presence of Triton detergent | P25779 | purified cruzain, Z-FR-AMC fluorescence, 0.01% Triton | Potency, µM, usual class: inhibitors | 200,000 compounds, 0.43% hits | AID 1478; also: nearly all actives have a fitted effect of over 40% in size
Target sequence (P25779 123-467 limits assumed): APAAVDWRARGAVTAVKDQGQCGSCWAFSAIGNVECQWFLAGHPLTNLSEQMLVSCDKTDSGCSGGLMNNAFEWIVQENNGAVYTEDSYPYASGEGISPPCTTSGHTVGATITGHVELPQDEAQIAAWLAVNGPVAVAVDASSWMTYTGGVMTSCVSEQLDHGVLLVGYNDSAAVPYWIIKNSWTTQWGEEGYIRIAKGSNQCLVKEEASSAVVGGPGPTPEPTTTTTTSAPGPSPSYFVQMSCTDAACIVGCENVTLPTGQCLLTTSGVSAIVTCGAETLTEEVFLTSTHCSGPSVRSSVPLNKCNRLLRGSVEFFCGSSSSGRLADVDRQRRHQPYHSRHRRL
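Compounds were screened in titration against cruzain (1.5 nM) with 0.01% Triton X-100 to counter colloidal aggregation. Activity was the AMC fluorescence increase over 60 s after adding 2 uM Z-FR-AMC at pH 5.5.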
Cruzain noTriton – inhibitors of Trypanosoma cruzi cruzain without detergent. P25779. purified cruzain, Z-FR-AMC fluorescence, no detergent. Potency, µM, most hits filed as inhibitors. 200,000 compounds, 2.3% hits. AID 1476; also: nearly all actives have a fitted effect of over 40% in size
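Detergent-free condition (0.00005% Triton X-100) in acetate buffer pH 5.5 with DTT. 1.5 nM enzyme and compound were pre-mixed 15 min, then 2 uM Z-FR-AMC substrate added; reaction progress from fluorescence change between first and third reads (60 s).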
Large screens that a line does not name were inactive; ! = not active in a repeat. In the library only some 2.4% were active in any assay of this set; here they are far more common. Calls follow the shape of the dose curve; as a rule, active = well fitted curve in the direction sought with a large enough effect; inconclusive = small, poorly fitted or top-dose-only effect, or another doubt; inactive = no such curve, though single readings can be large; an effect the other way counts as inactive or inconclusive.

CC(=O)NC1=C(OS(=O)(=O)c2ccc(C)cc2)CN(C)C1=O	none
O=[N+]([O-])c1cccc(C(=S)N2CCN(c3ccccc3)CC2)c1	none
CCOC(=O)Cc1cc(=O)n(-c2nc3ccccc3s2)[nH]1	Cruzain inh Det 17.8µM, Cruzain noTriton inconclusive
COc1cc(C(=O)Nc2nc(-c3cc(C)ccc3C)c(C)s2)ccc1OCC(=O)Nc1ccc(F)cc1	Cruzain noTriton 20µM
COc1ccccc1NC(=O)C1CCN(C(=O)c2sc3nc[nH]c(=O)c3c2C)CC1	Cruzain noTriton inconclusive
COCCCNC(=O)c1cnc2sc(N3CCCCCC3)nn2c1=O	none
CCc1cc2c(=O)[nH]c(Cc3ccccc3)nc2s1	Cruzain noTriton inconclusive
CCOc1ccc(C2C(C#N)=C(N)SC(N)=C2C#N)cc1OCC	none
Cc1ccc(S(=O)(=O)c2cn(CC(=O)Nc3ccc(C)c(Cl)c3)c3ccc(C)cc3c2=O)cc1	Cruzain noTriton inconclusive
Cc1ccc(C(=O)C(OC(=O)CNC(=O)c2ccc(Cl)cc2)c2ccccc2)cc1 (configuration not stated)	Cruzain inh Det 6.3µM, Cruzain noTriton 10µM
Cc1ccc(/C=C(\NC(=O)c2ccccc2)C(=O)NC(Cc2ccccc2)C(=O)O)cc1 (configuration not stated)	none
C[C@H]1[C@H](C)OC(=O)C[C@H](O)C[C@H](O)C[C@H](O)CC[C@H](O)[C@H](O)CC(=O)C[C@H](O)[C@H](C(=O)O)[C@H](O)C[C@H](O[C@@H]2O[C@@H](C)[C@H](O)[C@@H](N)[C@@H]2O)C=CC=CC=CC=CCCC=CC=C[C@@](C)(O)[C@H]1O	none
COc1ccc(Br)cc1C1CC(=O)N2CN(Cc3ccccc3)CSC2=C1C#N (configuration not stated)	Cruzain inh Det inconclusive, Cruzain noTriton 32µM
Cc1cc(C)c2oc(-c3ccc(C)c(NC(=S)NC(=O)c4cccs4)c3)nc2c1	Cruzain noTriton 7.9µM
O=C(O)CN(CC(=O)O)c1ccccc1	none
Cc1ccc(NC(=O)N2N=C(c3ccc(F)cc3)CC2c2ccc(F)cc2)cc1 (configuration not stated)	Cruzain noTriton 1.3µM
CCCCC(CC)Cn1c(O)c(/C=C2\C=NN=C2c2ccccc2)sc1=S (configuration not stated)	Cruzain noTriton 7.9µM
CCCCCCCCCCCCCCCCCCOC[C@@H](O)COP(=O)([O-])OCC[N+](C)(C)C	none
Cc1ccc(C)c(-c2nn(CC(=O)Nc3cc(F)ccc3F)c(=O)c3c2CCCC3)c1	none
Cc1ccc(S(=O)(=O)N(C)Cc2ccc(C(=O)N/N=C/c3ccc(OC(F)F)cc3)cc2)cc1	Cruzain noTriton 10µM
Cc1sc2ncnc(SCC(=O)c3ccc(Cl)s3)c2c1C	Cruzain noTriton 10µM
CCC(C)(C)C1CCc2c(sc(NC(=O)c3cccs3)c2C(N)=O)C1 (configuration not stated)	Cruzain noTriton inconclusive
O=C(CSc1nc2c(oc3ccccc32)c(=O)n1-c1ccccc1F)Nc1ccccc1	none
CCOc1ccc(-c2cn(-c3ccc(OC)cc3)c(SCC(=O)Nc3ccccc3Cl)n2)cc1	Cruzain noTriton inconclusive
CCOC(=O)C1=C(c2ccccc2)N=c2s/c(=C\c3cccc(O)c3)c(=O)n2C1c1cccs1 (configuration not stated)	none
Cc1ccc2nc(-c3ccc(N)cc3)sc2c1S(=O)(=O)O	Cruzain inh Det 35.5µM, Cruzain noTriton 20µM
Cc1cccc(NC(=O)CN2C(=O)CSc3ccc(S(=O)(=O)N4CCCC4)cc32)c1C	none
O=C(NN1C(=O)c2cc(Br)ccc2NC1c1cc(Br)cc(Br)c1O)c1ccncc1 (configuration not stated)	Cruzain noTriton 10µM
COc1ccc(NC(=O)c2ccc(-c3nc(CSc4ccccc4)c(C)o3)cc2)c(OC)c1	none
CCCCCCNC(=O)C(C#N)c1nc2ccccc2nc1N1CCCC1 (configuration not stated)	none
NCCCc1ccc2oc3ccccc3c2c1	none
COc1cc2c(cc1NC(=O)CSc1nc3ccccc3[nH]1)oc1ccccc12	Cruzain noTriton 25µM
Cc1nnc(NC(=O)CSc2ncnc3scc(-c4ccccc4)c23)s1	none
Cc1ccc(N2CCN(C3=NC(=O)C(Cc4ccccc4)S3)CC2)cc1 (configuration not stated)	Cruzain inh Det 28µM
COc1ccc(OC)c(NC(=S)N(CCc2c(C)[nH]c3ccc(C)cc23)Cc2cccs2)c1	Cruzain noTriton 25µM
O=[N+]([O-])c1ccccc1N/N=C/c1c[nH]c2ccccc12	none
Cc1cc(OCC(=O)N(C)C)c2c(-c3ccccc3)cc(=O)oc2c1	none
CC1=NN(c2nc(-c3ccc(Cl)cc3)cs2)C(=O)C1	Cruzain noTriton 7.94µM
O=S(=O)(Nc1nc2ccc(S(=O)(=O)N3CCCC3)cc2s1)c1ccc(F)cc1	Cruzain noTriton 15.8µM
CCCCn1c(SCc2nc3ccccc3s2)nc2ccccc2c1=O	none
COc1ccc(OC)c(CCNC(=O)C(C)n2c(C)c3cnn(-c4ccccc4)c(=O)c3c2C)c1 (configuration not stated)	Cruzain noTriton inconclusive
CCc1ccc(-n2c(N3CCN(c4ccc(F)cc4)CC3)nc3ccccc3c2=O)cc1	none
Cc1cc(NC(=O)C2CCCN(S(=O)(=O)c3cccc4nonc34)C2)ccc1Br (configuration not stated)	none
O=C(Nc1ccc(Cl)cc1Cl)c1cc(S(=O)(=O)N2CCC3(CC2)OCCO3)ccc1F	none
CC(C)Oc1ccc(CNS(=O)(=O)c2ccc(-c3cc(C(F)(F)F)on3)s2)cc1	Cruzain noTriton inconclusive
CCN(CC)CCOC(=O)[C@@H](Cc1cccc2ccccc12)C[C@@H]1CCCO1	none
OCC(CO)(CBr)CBr	none
Cc1ccc(O)c(C(=O)c2cnc3c(c2)CN(C)C(=O)N3)c1	none
Cc1ccc(C(=O)COC(=O)CNC(=O)COc2ccccc2C)cc1C	Cruzain inh Det 16µM, Cruzain noTriton inconclusive
O=C(COC(=O)c1ccc(O)cc1)Nc1ccc(Cl)cc1C(=O)c1ccccc1	none
CCOc1ccc(C(=O)NC(=S)Nc2ccccc2N2CCOCC2)cc1Br	Cruzain noTriton 16µM
Cc1ccc(CN2CCSc3ccc(C(=O)Nc4ccc(F)cc4F)cc32)cc1	Cruzain noTriton inconclusive
C[C@H]1C(c2cccc(Cl)c2)=NN(c2ccccc2)[C@@H]1CO	Cruzain noTriton inconclusive
O=C(CC(NC(=O)c1ccccc1)c1ccccc1)Nc1cccc2ccccc12 (configuration not stated)	Cruzain noTriton 25µM
Cc1ccc(N2C(=O)C3C(C2=O)C(C(=O)c2ccc(Cl)cc2)N2CCCC32)cc1 (configuration not stated)	none
Cc1nc(-c2ccc(S(=O)(=O)NCc3ccc(N(C)C)cc3)cc2)co1	none
COc1ccc2[nH]c(=O)c(CN(C(=O)c3cccc(Cl)c3)c3cccc(C)c3)cc2c1	none
O=C(Oc1ccc2c(-c3ccccc3)cc(=O)oc2c1)c1cccs1	Cruzain noTriton 6.3µM
COc1cccc2cc(C(=O)NCCc3c(C)[nH]c4ccc(Br)cc34)c(=O)oc12	none
COc1ccc(CCNC(=O)Cc2c(C)c3cc4c(C)coc4cc3oc2=O)cc1OC	none
CC(C)c1ccc(NC(=O)CSC2=Nc3ccccc3C3=NC(CC(=O)NCc4ccc(F)cc4)C(=O)N23)cc1 (configuration not stated)	none
O=C(CC12CC3CC(C1)CC(CC(=O)NC1=NCCS1)(C3)C2)NC1=NCCS1	Cruzain noTriton 25µM
Cc1noc2ncnc(NCc3ccc(Cl)cc3)c12	none
CCc1cc2c(=O)nc3n(c2s1)Cc1ccccc1/C3=C(/O)c1ccccc1Cl	Cruzain noTriton 25.1µM
O=S(=O)(Nc1ccc2c(c1)nc1n2CCN(Cc2ccccc2)C1)c1ccccc1	Cruzain noTriton inconclusive
Cc1cc(-c2ccc(N=Nc3cc(S(=O)(=O)O)c4ccccc4c3N)c(C)c2)ccc1N=Nc1cc(S(=O)(=O)O)c2ccccc2c1N	Cruzain inh Det 7.94µM, Cruzain noTriton inconclusive
CC1=NN(c2nc(-c3ccc(F)cc3)cs2)C(=O)C1	none
O=C(NCCc1ccc(Cl)cc1)c1ccc(CSCc2ccccc2Cl)o1	none

Bioassay records from PubChem BioAssay.
